Results filed as inconclusive are left out. Activity calls are given as the source filed them. Unless noted, calls follow the shape of the dose curve; as a rule, active = well fitted curve in the direction sought with a large enough effect in the repeat runs; inconclusive = weak or mixed curves; inactive = no such curve, though single readings can be large; an effect the other way counts as inactive or inconclusive.

A short description of assay [1]: qHTS assay to identify small molecule agonists of the peroxisome proliferator-activated receptor delta (PPARd) signaling pathway - cell viability counter screen (AID 743211). Also: nearly all actives have a fitted effect of over 55% in size. Summed up: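 HEK293H PPARd-bla, 3000 cells/well; 5 h preincubation 37C/5% CO2; cpd in DMSO, 17 h 37C; B/G FRET substrate 2 h RT; CellTiter-Glo 30 min RT, luminescence.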
Assay [2] deals with Peroxisome proliferator-activated receptor delta (Homo sapiens) (UniProt Q03181). As to the kind of experiment: qHTS assay to identify small molecule agonists of the peroxisome proliferator-activated receptor delta (PPARd) signaling pathway (AID 743212; calls by dose curve;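 also: HEK293H cells with PPARd UAS beta-lactamase reporter GeneBLAzer system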). Summed up:
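Beta-lactamase reporter read by fluorescence (LiveBLAzer B/G FRET, 2 h, room temperature). Test agents, in DMSO, incubated at 37 C with PPARd-bla HEK293H cells.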
On the technique in general: In qHTS, concentration-response curves come from the screen itself.

Assay [3] in a line: qHTS assay to identify small molecule antagonists of the peroxisome proliferator-activated receptor delta (PPARd) signaling pathway - cell viability counter screen (AID 743213). Also: nearly all actives have a fitted effect of over 50% in size. The method in brief: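 Agonist-stimulated (L165041, 300 nM final) HEK293H PPARd UAS-bla cells are exposed to compounds for 17 h at 37 C, and ATP-based luminescence (CellTiter-Glo) from the same wells reports cytotoxicity.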

In assay [4] the target is Peroxisome proliferator-activated receptor delta (Homo sapiens) (UniProt Q03181). Nature of the assay: qHTS assay to identify small molecule antagonists of the peroxisome proliferator-activated receptor delta (PPARd) signaling pathway (AID 743215; active = well fitted inhibition curve with a large enough effect in the signal ratio in the repeat runs, not every such curve was filed as active; the % refers to the signal ratio; also: series mostly up to about 62 µM). The method in brief: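 Here, a reporter line (HEK293H, beta-lactamase under a UAS) measures PPARd signaling. Compounds are tested against agonist L165041 at 300 nM final concentration over 17 h at 37 C, with fluorescence read after substrate.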
Chain of Peroxisome proliferator-activated receptor delta (Homo sapiens) (Q03181 whole entry, looked up): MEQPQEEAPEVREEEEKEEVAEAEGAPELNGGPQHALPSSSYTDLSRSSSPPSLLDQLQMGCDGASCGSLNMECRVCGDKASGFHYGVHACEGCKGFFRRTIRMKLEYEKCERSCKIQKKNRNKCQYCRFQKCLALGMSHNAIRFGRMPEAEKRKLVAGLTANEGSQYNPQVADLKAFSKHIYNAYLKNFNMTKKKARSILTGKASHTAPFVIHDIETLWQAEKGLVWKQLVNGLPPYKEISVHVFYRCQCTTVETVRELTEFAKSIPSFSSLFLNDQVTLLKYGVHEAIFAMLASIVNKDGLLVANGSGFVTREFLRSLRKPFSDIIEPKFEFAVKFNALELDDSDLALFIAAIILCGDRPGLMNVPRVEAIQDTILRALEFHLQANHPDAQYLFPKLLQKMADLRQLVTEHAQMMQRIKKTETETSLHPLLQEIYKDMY

Assay [5] deals with Bile acid receptor (Homo sapiens) (UniProt Q96RI1). Nature of the assay: qHTS assay to identify small molecule agonists of the farnesoid-X-receptor (FXR) signaling pathway (AID 743220; active = well fitted activation curve with a large enough effect in the signal ratio in the repeat runs, not every such curve was filed as active; the % refers to the signal ratio). The method in brief: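 FXR-UAS-bla HEK 293T cells carrying a UAS-driven beta-lactamase reporter were plated for 5 h at 37C/5% CO2, then exposed to DMSO-dissolved Tox21 10K compounds for 16 h at 37C. A LiveBLAzer B/G FRET substrate was loaded for 2 h at room temperature before fluorescence reading.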
Chain of Bile acid receptor (Homo sapiens) (Q96RI1 whole entry, looked up): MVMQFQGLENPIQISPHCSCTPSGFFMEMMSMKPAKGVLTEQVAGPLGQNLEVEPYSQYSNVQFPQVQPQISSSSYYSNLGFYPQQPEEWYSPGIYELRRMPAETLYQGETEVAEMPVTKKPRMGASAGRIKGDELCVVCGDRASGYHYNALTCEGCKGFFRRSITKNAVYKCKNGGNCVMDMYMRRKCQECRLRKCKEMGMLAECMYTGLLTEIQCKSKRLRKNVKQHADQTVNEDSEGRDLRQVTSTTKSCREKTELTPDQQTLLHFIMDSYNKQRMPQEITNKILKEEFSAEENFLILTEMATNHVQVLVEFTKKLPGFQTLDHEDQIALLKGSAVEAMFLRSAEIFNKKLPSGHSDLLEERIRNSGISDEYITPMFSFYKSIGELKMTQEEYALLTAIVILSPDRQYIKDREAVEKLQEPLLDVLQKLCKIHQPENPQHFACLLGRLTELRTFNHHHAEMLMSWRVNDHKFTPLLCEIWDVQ

Assay [6] in a line: qHTS assay to identify small molecule antagonists of the farnesoid-X-receptor (FXR) signaling pathway - cell viability counter screen (AID 743221; active = well fitted cell-killing curve with a large enough effect in the repeat runs, not every such curve was filed as active; also: nearly all actives have a fitted effect of over 50% in size). The method in brief: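 Luminescence from CellTiter-Glo measures cytotoxicity in GeneBLAzer FXR-UAS-bla HEK 293T cells. Cells were exposed to compounds with 50 uM chenodeoxycholic acid (final) for 16 h at 37 C, in wells also used for the reporter readout.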

Assay [7] has as its target Vitamin D3 receptor (Homo sapiens) (UniProt P11473). Nature of the assay: qHTS assay to identify small molecule agonists of the vitamin D receptor (VDR) signaling pathway (AID 743222; calls by dose curve). The method in brief:
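Tox21 cell reporter format: VDR-bla line, 16 h compound exposure in 5% CO2 at 37C, then fluorescence intensity after 2 h with LiveBLAzer B/G FRET substrate.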

Assay [8] shares this target. Nature of the assay: qHTS assay to identify small molecule antagonists of the vitamin D receptor (VDR) signaling pathway (AID 743223; active = well fitted inhibition curve with a large enough effect in the signal ratio in the repeat runs, not every such curve was filed as active; the % refers to the signal ratio). The method in brief:
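Antagonist mode uses 1alpha,25-dihydroxyvitamin D3 at 3 nM final as stimulus. VDR-bla cells receive compounds in DMSO, incubate 16 h at 37C, then a beta-lactamase FRET substrate for 2 h at room temperature before fluorescence measurement.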

A short description of assay [9]: qHTS assay to identify small molecule agonists of the vitamin D receptor (VDR) signaling pathway - cell viability counter screen (AID 743224). Also: series mostly up to about 63 µM; nearly all actives have a fitted effect of over 50% in size. Summed up:
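CellTiter-Glo viability readout on VDR-bla cells, measured after 16 h of compound treatment at 37C in the same wells.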

The nature of assay [10]: qHTS assay to identify small molecule antagonists of the vitamin D receptor (VDR) signaling pathway - cell viability counter screen (AID 743225). Also: nearly all actives have a fitted effect of over 50% in size. The method in brief: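 Read-out: CellTiter-Glo luminescence measured 30 min after reagent addition at room temperature. Cells were VDR-bla HEK 293T exposed 16 h at 37C, 5% CO2, to compound with 3 nM final calcitriol agonist.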

Assay [11] can be described thus: qHTS assay to identify small molecule agonists of the NFkB signaling pathway - cell viability counter screen (AID 1159515; calls by dose curve; also: series mostly up to about 61 µM; nearly all actives have a fitted effect of over 55% in size). The method in brief:
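Tox21 library compounds were tested for cytotoxicity against NFkB-bla ME-180 cells during a 5 hr exposure at 37 C. CellTiter-Glo luminescence served as the viability read-out.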

A short description of assay [12]: qHTS assay to identify small molecule agonists of the endoplasmic reticulum stress response signaling pathway (AID 1159516; active = well fitted activation curve with a large enough effect in the signal ratio in the repeat runs, not every such curve was filed as active; the % refers to the signal ratio). Summed up:
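Fluorescence at 460 and 530 nm (405 nm excitation) reports beta-lactamase from an ER stress response element in HeLa cells treated 5 hr at 37 C.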

Assay [13] is described as follows: qHTS assay to identify small molecule agonists of the endoplasmic reticulum stress response signaling pathway - cell viability counter screen (AID 1159517; calls by dose curve). The method in brief:
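Cytotoxicity of test compounds toward ESRE-bla HeLa cells was assessed after 5 hr exposure. The luminescent CellTiter-Glo signal was measured 30 min after reagent addition.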

Assay [14] is described as follows: qHTS assay to identify small molecule antagonists of the retinoid-related orphan receptor gamma (ROR-gamma) signaling pathway - cell viability counter screen (AID 1159520). Also: nearly all actives have a fitted effect of over 50% in size. The method in brief: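 Tet-on ROR gamma CHO cells (1,000/well) were plated 4 hr, given compounds in DMSO for 2 hr at 37 C, then induced with 1 uM final doxycycline for 16 hr. Viability was read as ATP by CellTiter-Glo luminescence after 30 min.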

Assay [15] is described as follows: qHTS assay to identify small molecule agonists of the AP-1 signaling pathway - cell viability counter screen (AID 1159525; calls by dose curve; also: nearly all actives have a fitted effect of over 55% in size). Summed up: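 Each titration point was normalised to DMSO and tetra n-octyl ammonium bromide controls. The read was Cell Titer Glo luminescence after 30 min at RT, following 5 h compound exposure of ME-180 AP-1-bla cells at 37 °C.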
Assay [16] is described as follows: qHTS assay to identify small molecule agonists of the AP-1 signaling pathway (AID 1159526; calls by dose curve).
The target in assay [17] is Retinoic acid receptor RXR-alpha (Homo sapiens) (UniProt P19793). Nature of the assay: qHTS assay to identify small molecule agonists of the RXR signaling pathway (AID 1159527; calls by dose curve; also: nearly all actives have a fitted effect of over 35% in size). Summed up: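 Read-out: beta-lactamase FRET ratio (405 nm excitation, 460 and 530 nm emission) after 2 hr substrate loading at room temperature. Cells were RXR-alpha-UAS-bla HEK 293T treated with compounds for 16 hr in 2% charcoal-stripped FBS medium.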
Chain of Retinoic acid receptor RXR-alpha (Homo sapiens) (P19793 whole entry, looked up): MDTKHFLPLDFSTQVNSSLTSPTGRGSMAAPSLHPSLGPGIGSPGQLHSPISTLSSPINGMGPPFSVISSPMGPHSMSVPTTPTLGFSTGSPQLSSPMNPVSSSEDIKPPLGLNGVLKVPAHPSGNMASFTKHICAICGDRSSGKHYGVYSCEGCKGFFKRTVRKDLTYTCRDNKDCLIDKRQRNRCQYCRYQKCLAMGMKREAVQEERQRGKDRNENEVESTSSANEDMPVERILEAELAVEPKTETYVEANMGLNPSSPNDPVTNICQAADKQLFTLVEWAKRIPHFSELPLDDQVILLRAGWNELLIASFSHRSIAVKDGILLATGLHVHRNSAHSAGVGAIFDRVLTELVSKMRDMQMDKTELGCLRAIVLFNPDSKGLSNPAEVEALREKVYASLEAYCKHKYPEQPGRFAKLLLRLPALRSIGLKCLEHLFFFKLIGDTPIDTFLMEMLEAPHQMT

Assay [18] concerns the target Bile acid receptor (Homo sapiens) (UniProt Q96RI1). Nature of the assay: qHTS assay to identify small molecule antagonists of the farnesoid-X-receptor (FXR) signaling pathway (AID 743217; active = well fitted inhibition curve with a large enough effect in the signal ratio in the repeat runs, not every such curve was filed as active; the % refers to the signal ratio). Summed up: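 Test compounds are pin-transferred onto FXR-bla HEK 293T cells, then chenodeoxycholic acid is added at 50 uM final. After 16 h at 37 °C, LiveBLAzer B/G substrate is applied for 2 h at room temperature and fluorescence read.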

Assay [19] in a line: qHTS assay to identify small molecule agonists of the farnesoid-X-receptor (FXR) signaling pathway - cell viability counter screen (AID 743218). Also: nearly all actives have a fitted effect of over 45% in size. The method in brief: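 Quantitative HTS counter screen measuring ATP-based viability via CellTiter-Glo luminescence in HEK 293T cells carrying a UAS-driven beta-lactamase reporter, after 16 h compound exposure at 37 C.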
Assay [20] concerns the target Nuclear receptor ROR-gamma (Homo sapiens) (UniProt P51449). Nature of the assay: qHTS assay to identify small molecule antagonists of the retinoid-related orphan receptor gamma (ROR-gamma) signaling pathway (AID 1159521; also: nearly all actives have a fitted effect of over 50% in size; also: potency is read from the fitted curve at half-maximal effect). The method in brief: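 CHO Tet-on RORγ, RORE-luc reporter. Cpd 2 h pre-incubation, then dox hyclate 1 uM final, 16 h, 37 C/5% CO2. ONE-Glo luminescence; decrease = antagonist.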

Chain of Vitamin D3 receptor (Homo sapiens) (P11473 whole entry, looked up): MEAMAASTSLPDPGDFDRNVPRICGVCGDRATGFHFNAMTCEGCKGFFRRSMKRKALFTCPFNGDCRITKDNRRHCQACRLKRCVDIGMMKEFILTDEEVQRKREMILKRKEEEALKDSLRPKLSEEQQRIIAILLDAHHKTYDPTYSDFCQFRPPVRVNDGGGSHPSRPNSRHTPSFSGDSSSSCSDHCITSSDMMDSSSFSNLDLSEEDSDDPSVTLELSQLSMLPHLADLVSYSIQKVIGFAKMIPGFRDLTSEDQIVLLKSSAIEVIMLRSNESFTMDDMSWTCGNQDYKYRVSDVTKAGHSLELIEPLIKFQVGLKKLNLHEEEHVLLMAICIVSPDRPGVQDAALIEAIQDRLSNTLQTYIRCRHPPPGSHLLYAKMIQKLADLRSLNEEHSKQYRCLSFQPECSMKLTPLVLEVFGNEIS

In the case of `ClC1(Cl)C2(Cl)C3(Cl)C4(Cl)C(Cl)(Cl)C5(Cl)C3(Cl)C1(Cl)C5(Cl)C24Cl` (stereo not drawn), the Potency entry in assay [1], in assay [2], in assay [3], in assay [4], in assay [5] and in [6] was “inactive” in each case. For the same compound, the Potency result in assay [7], in assay [8], in [9], in [10], in assay [11] and in assay [12] was “inactive” throughout. The Potency entry in assay [13], in assay [14], in assay [15], in assay [16] and in assay [17] was “inactive” in each case.

As for `CC(C)Br`, the Potency entry in [1], in assay [3], in [18], in assay [19], in assay [5] and in assay [7] was “inactive” in each case. In addition, the Potency entry in [8], in assay [9], in [10], in [11], in assay [12] and in assay [13] was “inactive” throughout. Moreover, the Potency result in [14], in assay [20] and in [15] was “inactive” throughout.

In the case of `C[N+]1(C)[C@@H]2CC[C@H]1CC(OC(=O)C(CO)c1ccccc1)C2` (stereo partly drawn), the Potency entry in [1], in [2], in assay [3], in assay [4], in assay [19] and in assay [9] was “inactive” each time. The Potency entry in [10], in assay [11], in assay [12], in assay [13], in [14] and in assay [15] was “inactive” each time. In addition, the Potency entry in [16] and in [17] was “inactive” in each case.

Turning to `CCC(C)c1cccc(C(C)CC)c1O` (stereo not drawn), the Potency entry in assay [1], in assay [2], in assay [3], in [19], in assay [6] and in assay [7] was “inactive” each time. In addition, the Potency entry in assay [11], in assay [12], in assay [13], in assay [14], in [20] and in assay [17] was “inactive” in each case.

Take `Nc1ccc(Cl)cc1C(=O)c1ccccc1F`: the Potency entry in assay [1], in assay [2], in assay [4], in assay [18], in assay [9] and in assay [10] was “inactive” in each case. For the same compound, the Potency result in [11], in [12], in [13], in assay [14], in assay [20] and in assay [15] was “inactive” each time.

For the compound `CC(C)N(C(=O)SC/C(Cl)=C/Cl)C(C)C`, the Potency result in assay [1], in assay [2], in assay [3], in assay [4], in assay [18] and in assay [19] was “inactive” throughout. The Potency entry in [5], in assay [7], in [8], in assay [9], in [10] and in assay [11] was “inactive” throughout. In addition, the Potency result in [12], in assay [13], in assay [14], in assay [20] and in assay [15] was “inactive” in each case.

For `CC[C@]1(O)CC[C@H]2[C@@H]3CCC4=CCCC[C@@H]4[C@H]3CC[C@@]21C`, the Potency result in assay [2], in assay [4], in assay [19], in assay [7], in assay [9] and in [10] was “inactive” throughout. Further, the Potency result in assay [11], in assay [12], in assay [13], in assay [14], in [20] and in assay [15] was “inactive” each time.

For `COP(=O)(OC)O/C(=C\Cl)c1cc(Cl)c(Cl)cc1Cl`, the Potency result in assay [1], in [18], in assay [19], in assay [11], in assay [12] and in assay [13] was “inactive” each time. The Potency entry in assay [14] and in assay [15] was “inactive” throughout. For the same compound, the Potency in assay [20] was 38.6 µM (active).

Turning to `C#CCO`, the Potency entry in assay [1], in assay [2], in [3], in [6], in assay [7] and in assay [8] was “inactive” in each case. Also, the Potency entry in assay [9], in assay [10], in assay [11], in assay [12], in assay [13] and in assay [14] was “inactive” throughout. Moreover, the Potency result in [15], in [16] and in assay [17] was “inactive” each time.
